Measured values taken from PubChem BioAssay AID1159580 (chemical genetic matrix, 2015).
Among all 5,500 compounds or so, about 2,000 (36%) were called active. Inconclusive results (about 18%) are left out. Rule as the data show it: active = normalized growth mostly below about 0.91 (no sharp cut-off); inconclusive = no clear call, values can overlap the other calls; inactive = mostly above about 0.92. Some of the results follow.

Assay: chemical genetic growth profiling, strain panel (AID 1159580);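 also: tested at 20 µM; growth read once vehicle control cultures reached saturation at 30 °C; 1 = growth at the plate median or of vehicle wells; lower values mean less growth of the strain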
Settings: S. cerevisiae deletion strains, growth OD
[1] = locus YAL013W, strain DEP1, hits give low values
[2] = locus YMR263W, strain SAP30, hits give low values
[3] = locus YPL241C, strain CIN2, hits give low values

Measured: normalized growth

CCCCCCN(CCCCCC)C(=O)Cc1c(-c2ccc(F)cc2)[nH]c2ccccc12
inactive: [1] 1.03 | locus YAL040C, strain CLN3, hits give low values 1.03 | locus YCL061C, strain MRC1 (second series), hits give low values 1 | locus YDR363W, strain ESC2, hits give low values 1.01 | locus YER002W, strain NOP16, hits give low values 1.02 | locus YGR229C, strain SMI1, hits give low values 1.04 | [2] 1 | locus YMR307W, strain GAS1, hits give low values 0.996 | locus YNL224C, strain SQS1, hits give low values 1.07 | locus YOR083W, strain WHI5 (second series), hits give low values 1.12 | [3] 1
active: locus YNL128W, strain TEP1, hits give low values 1.12 [resistant] | locus YNL175C, strain NOP13, hits give low values 1.15 [resistant]

Cc1nc(N)ncc1Sc1ccccc1
active: locus YLR039C, strain RIC1, hits give low values 0.758
inactive: [1] 0.995 | locus YBR229C, strain ROT2, hits give low values 0.989 | locus YCL061C, strain MRC1, hits give low values 0.963 | locus YDL101C, strain DUN1, hits give low values 0.98 | locus YDR150W, strain NUM1, hits give low values 1 | locus YEL061C, strain CIN8, hits give low values 0.977 | locus YGR078C, strain PAC10, hits give low values 0.986 | locus YHR030C, strain SLT2, hits give low values 0.899 | locus YHR087W, strain rtc3, hits give low values 0.996 | locus YJL187C, strain SWE1, hits give low values 0.981 | locus YJR043C, strain POL32, hits give low values 0.991 | locus YJR075W, strain HOC1, hits give low values 0.934 | locus YLR058C, strain SHM2 (second series), hits give low values 0.987 | locus YLR085C, strain ARP6, hits give low values 1.01 | locus YLR262C, strain YPT6, hits give low values 0.822 | locus YML094W, strain GIM5, hits give low values 0.964 | locus YMR219W, strain ESC1, hits give low values 0.99 | [2] 0.966 | locus YNL153C, strain GIM3, hits give low values 0.961 | locus YNL298W, strain CLA4 (second series), hits give low values 0.961 | locus YNL322C, strain KRE1, hits give low values 0.982 | locus YNR030W, strain Alg12, hits give low values 0.963 | locus YOL006C, strain TOP1, hits give low values 0.911 | locus YPL055C, strain LGE1, hits give low values 0.928 | [3] 1.04 | locus YPR135W, strain CTF4, hits give low values 0.907
